Test results: PubChem BioAssay
Calls of active or inactive are those of the source.

How the values were obtained:
[1] = tested on: PRMT1 (protein arginine N-methyltransferase 1); assay: small molecules binding arginine methyltransferase PRMT1 – biochemical, small-molecule microarray, 635 nm fluorescence, primary screen (AID 1088); conditions: higher = more signal;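 further: binding of Prmt1 protein to compounds spotted on small-molecule microarray slides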
[2] = growth effects on S. cerevisiae YJM789 – YJM789 clinical isolate, OD600, 24 h, basal, primary screen (AID 1089); conditions: higher = more signal, called active from +8 up or from −8 down;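 further: growth of clinical yeast isolate S. cerevisiae YJM 789 seeded 1000 cells per well; test concentration not given here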
[3] = S. pombe growth modifiers, basal conditions – strain 972, OD600, 24 h, no modulator, primary screen (AID 1090);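 further: basal condition with compound alone and no growth modifier present; test concentration not given here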; conditions: S. pombe 972 growth, higher = more signal, called active from +8 up or from −8 down
[4] = budding yeast growth modifiers under rapamycin – strain BY4716, OD600, 96 h, primary screen (AID 1091); further: test concentration not given here; conditions: S. cerevisiae BY4716 + rapamycin, higher = more signal, called active from +8 up or from −8 down
[5] = target: Torsin-1A-interacting protein 2 (Homo sapiens) (UniProt Q8NFQ8); assay: small molecules binding lysate-expressed LULL1 – cell lysate, human LULL1 lysate, 635/667 nm fluorescence, primary screen (AID 1092); conditions: small-molecule microarray, hLULL1 lysate binding, 635 nm fluorescence; higher = more signal;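 further: probe is lysate of COS7 cells overexpressing human LULL1; score merges per-feature 667 nm fluorescence with signal-to-noise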
[6] = optical density change of DRC41 E. coli – strain DRC41, OD650, 24 h, E. coli filamentation project, primary screen (AID 1093);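 further: MC1000 strain lacking acrAB efflux and sulA so SOS filamentation is blocked; test concentration not given here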; conditions: E. coli DRC41 growth, higher = more signal, called active from +8 up or from −8 down
[7] = probe aLefty2 binding to arrayed compounds – biochemical, biotinylated probe, 635/667 nm fluorescence, primary screen (AID 1094); conditions: small-molecule microarray, higher = more signal;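 further: score merges spot fluorescence near 667 nm with spot signal-to-noise ratio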
[8] = tested on: Noggin (protein binding on small-molecule microarray); assay: small molecules binding Noggin protein – biochemical, 635/667 nm fluorescence, primary screen (AID 1095); conditions: 635 nm fluorescence, higher = more signal;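 further: score merges 667 nm feature fluorescence with signal to noise over triplicate slides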
[9] = target: Neurogenic locus notch homolog protein 3 (Homo sapiens) (UniProt Q9UM47); assay: small molecules binding NOTCH3 protein – biochemical, 635/667 nm fluorescence, primary screen (AID 1096); conditions: small-molecule microarray, 635 nm fluorescence, higher = more signal
[10] = probe aEGFR binding to arrayed compounds – biochemical, biotinylated probe, 635/667 nm fluorescence, primary screen (AID 1097); conditions: small-molecule microarray, higher = more signal;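 further: probe is a biotinylated anti-EGFR antibody binding compounds printed on slides; score combines fluorescence near 667 nm and signal to noise of each spot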

Sequence of Torsin-1A-interacting protein 2 (Homo sapiens) (Q8NFQ8 whole entry, looked up): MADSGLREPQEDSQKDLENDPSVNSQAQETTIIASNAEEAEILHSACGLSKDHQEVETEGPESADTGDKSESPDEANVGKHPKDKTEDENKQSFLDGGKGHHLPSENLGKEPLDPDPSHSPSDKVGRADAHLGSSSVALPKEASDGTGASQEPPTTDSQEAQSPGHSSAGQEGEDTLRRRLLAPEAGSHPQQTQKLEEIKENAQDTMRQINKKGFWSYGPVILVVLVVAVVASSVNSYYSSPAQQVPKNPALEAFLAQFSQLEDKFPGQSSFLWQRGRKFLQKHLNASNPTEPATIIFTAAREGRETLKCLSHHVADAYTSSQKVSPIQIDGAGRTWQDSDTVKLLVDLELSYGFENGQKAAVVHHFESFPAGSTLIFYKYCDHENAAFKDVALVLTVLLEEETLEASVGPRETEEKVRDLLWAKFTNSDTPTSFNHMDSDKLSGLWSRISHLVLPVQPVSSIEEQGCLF
Sequence of Neurogenic locus notch homolog protein 3 (Homo sapiens) (Q9UM47 whole entry, looked up): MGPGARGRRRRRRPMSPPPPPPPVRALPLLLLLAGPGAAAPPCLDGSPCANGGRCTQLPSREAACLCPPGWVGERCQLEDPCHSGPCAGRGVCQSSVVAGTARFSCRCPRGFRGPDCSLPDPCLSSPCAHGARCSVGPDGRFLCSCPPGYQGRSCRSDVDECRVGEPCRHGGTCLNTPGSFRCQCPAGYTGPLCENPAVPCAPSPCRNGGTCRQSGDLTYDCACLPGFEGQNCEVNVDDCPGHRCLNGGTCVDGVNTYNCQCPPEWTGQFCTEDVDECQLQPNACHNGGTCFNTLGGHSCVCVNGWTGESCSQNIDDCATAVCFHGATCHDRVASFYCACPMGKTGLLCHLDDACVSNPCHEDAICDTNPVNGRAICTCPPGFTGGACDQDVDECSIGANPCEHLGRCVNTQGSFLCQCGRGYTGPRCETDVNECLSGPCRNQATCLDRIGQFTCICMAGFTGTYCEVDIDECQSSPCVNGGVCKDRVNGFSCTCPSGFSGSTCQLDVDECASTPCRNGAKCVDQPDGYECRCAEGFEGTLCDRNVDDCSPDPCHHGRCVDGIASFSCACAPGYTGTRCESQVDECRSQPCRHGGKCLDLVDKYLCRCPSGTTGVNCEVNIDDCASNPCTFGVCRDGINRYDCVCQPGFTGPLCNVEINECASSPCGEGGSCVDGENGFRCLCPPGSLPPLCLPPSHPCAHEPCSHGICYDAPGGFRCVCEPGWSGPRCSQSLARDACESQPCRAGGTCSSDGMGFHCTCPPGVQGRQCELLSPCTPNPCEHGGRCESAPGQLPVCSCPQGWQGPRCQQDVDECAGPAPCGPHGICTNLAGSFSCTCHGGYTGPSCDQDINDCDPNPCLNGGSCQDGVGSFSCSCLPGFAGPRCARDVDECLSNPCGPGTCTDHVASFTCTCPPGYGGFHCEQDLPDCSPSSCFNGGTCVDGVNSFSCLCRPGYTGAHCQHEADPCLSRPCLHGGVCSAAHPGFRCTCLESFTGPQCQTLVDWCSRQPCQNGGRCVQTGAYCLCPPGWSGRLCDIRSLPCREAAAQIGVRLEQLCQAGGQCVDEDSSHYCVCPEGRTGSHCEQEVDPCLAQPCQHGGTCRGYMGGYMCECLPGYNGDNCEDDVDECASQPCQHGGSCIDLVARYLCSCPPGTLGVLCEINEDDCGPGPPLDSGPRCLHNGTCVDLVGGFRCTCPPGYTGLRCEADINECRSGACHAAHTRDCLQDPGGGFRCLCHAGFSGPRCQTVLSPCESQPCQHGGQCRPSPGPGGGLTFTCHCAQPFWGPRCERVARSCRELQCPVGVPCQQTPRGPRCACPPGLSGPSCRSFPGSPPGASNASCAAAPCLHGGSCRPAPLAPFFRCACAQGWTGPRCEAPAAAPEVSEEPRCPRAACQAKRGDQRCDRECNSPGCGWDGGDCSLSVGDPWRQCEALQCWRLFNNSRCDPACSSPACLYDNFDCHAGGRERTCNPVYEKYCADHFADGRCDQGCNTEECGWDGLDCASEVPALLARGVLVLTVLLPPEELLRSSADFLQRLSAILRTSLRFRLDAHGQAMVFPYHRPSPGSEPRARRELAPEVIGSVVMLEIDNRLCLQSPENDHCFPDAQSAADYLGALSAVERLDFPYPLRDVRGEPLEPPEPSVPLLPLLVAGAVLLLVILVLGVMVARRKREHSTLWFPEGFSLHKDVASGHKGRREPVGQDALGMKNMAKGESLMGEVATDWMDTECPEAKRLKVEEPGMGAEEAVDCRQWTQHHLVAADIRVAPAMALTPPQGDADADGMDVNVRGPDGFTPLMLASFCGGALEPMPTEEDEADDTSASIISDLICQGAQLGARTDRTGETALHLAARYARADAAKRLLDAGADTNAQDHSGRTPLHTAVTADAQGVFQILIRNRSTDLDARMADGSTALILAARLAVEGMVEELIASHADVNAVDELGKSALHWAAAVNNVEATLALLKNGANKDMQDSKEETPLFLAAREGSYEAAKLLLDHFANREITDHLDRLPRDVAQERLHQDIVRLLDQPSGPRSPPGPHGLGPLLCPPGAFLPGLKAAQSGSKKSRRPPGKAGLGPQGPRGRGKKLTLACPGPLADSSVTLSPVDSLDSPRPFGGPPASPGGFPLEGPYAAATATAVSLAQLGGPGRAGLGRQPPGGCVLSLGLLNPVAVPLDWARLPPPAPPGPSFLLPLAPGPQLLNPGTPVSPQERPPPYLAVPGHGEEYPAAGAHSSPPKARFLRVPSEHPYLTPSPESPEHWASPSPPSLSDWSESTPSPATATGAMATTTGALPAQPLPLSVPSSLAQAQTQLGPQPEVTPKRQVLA

| SMILES | composite z-score [1] | z-score [2] | z-score [3] | z-score [4] | composite z-score [5] | z-score [6] | composite z-score [7] | composite z-score [8] | composite z-score [9] | composite z-score [10] |
| --- | --- | --- | --- | --- | --- | --- | --- | --- | --- | --- |
| O=C1C2C=CC(C(O)c3cccc4ccccc34)N(Nc3ccccc3F)C2C(=O)N1c1ccccc1 (stereo not given) | 1.54 | 0.0692 (inactive) | 0.865 (inactive) | 1.01 (inactive) | 3.69 | -0.316 (inactive) | 0.13 | 0.0926 | 1.12 | 0.222 |
| COC(=O)[C@@]1(Cc2ccc(F)cc2)[C@H]2c3cc(C(=O)N4CCCC4)n(CCCNc4ncc(C(F)(F)F)cc4Cl)c3C[C@H]2CN1C(=O)c1ccccc1 | -0.954 | 1.62 (inactive) | 2.15 (inactive) | 2.65 (inactive) | 2.65 | -0.87 (inactive) | 0.83 | -0.756 | 0.696 | 0.476 |
| CC(C)C(=C=CC[C@@H](O)c1ccc(OCCO)cc1)C[C@@H](O)c1ccccn1 | 1.19 | -1 (inactive) | -0.141 (inactive) | -0.347 (inactive) | -0.27 | -0.162 (inactive) | -0.235 | 1.08 | 0.813 | -0.133 |
| O=C1C[C@@](C(=O)NCCN2CCOCC2)(c2ccc([N+](=O)[O-])cc2)[C@@H](c2ccc(CO)cc2I)N1CC12CC3CC(CC(C3)C1)C2 | 1.54 | -24.9 (active) | -5.93 (inactive) | 0.0788 (inactive) | 3.2 | -0.981 (inactive) | -0.112 | 1.2 | 1.08 | -0.0381 |
| [N-]=[N+]=Nc1ccccc1[C@H]1OC(c2ccc(OCCCO)cc2)=N[C@@]1(CCS(=O)(=O)c1ccccc1)C(=O)NCC(O)CO (stereo not given in full) | 0.976 | -0.733 (inactive) | -0.213 (inactive) | 0.803 (inactive) | 3.64 | -0.168 (inactive) | 0.207 | 0.108 | 0.244 | -0.111 |
| COC(=O)C(CC#Cc1ccc2c(c1)[C@]1(C(=O)N2)[C@H](c2ccc(OCCO)cc2)N2[C@H](c3ccccc3)[C@H](c3ccccc3)OC(=O)[C@H]2[C@@H]1C(=O)N1CCc2cc(OC)c(OC)cc2C1)C(=O)OC | 1.57 | 2.12 (inactive) | 1.74 (inactive) | 5.14 (inactive) | 3.34 | 0.49 (inactive) | 0.365 | -1.11 | 1.07 | 0.169 |
| O=C(NCCN1CCOCC1)[C@@H]1c2ccccc2C(=O)N(C2CCCCC2)[C@H]1c1ccc(CO)cc1 | 0.403 | -0.166 (inactive) | -0.556 (inactive) | 0.0989 (inactive) | 2.35 | -0.0985 (inactive) | -0.0042 | -0.562 | -0.565 | -0.2 |
| COCCOC(=O)N1C(=O)[C@@]2(c3cc(C#CCNC(N)=O)ccc31)[C@H](C(=O)Nc1nc3ccccc3s1)[C@H]1C(=O)O[C@H](c3ccccc3)[C@H](c3ccccc3)N1[C@@H]2c1ccc(OCCO)cc1 | 1.55 | 1.18 (inactive) | 0.409 (inactive) | 2.79 (inactive) | 1.61 | -0.333 (inactive) | 0.711 | 0.88 | 1.06 | -0.0354 |
| O=C1C2C=CC(C(O)CCc3ccccc3)N(Nc3ccccc3F)C2C(=O)N1c1ccccc1 (stereo not given) | 1.49 | -0.566 (inactive) | 0.624 (inactive) | -0.378 (inactive) | 3.28 | -0.0741 (inactive) | 0.183 | 0.279 | 1.08 | 0.0059 |
| C=CC[C@@]12N=C(c3ccc(OCCCO)cc3)O[C@@H]1c1ccccc1N(C)C2=O | 1.55 | 0.501 (inactive) | -5.65 (inactive) | 0.432 (inactive) | 2.93 | 0.671 (inactive) | 0.246 | 1.75 | 0.997 | 0.0499 |
| CC(C)NC(=O)[C@@H]1c2ccccc2C(=O)N(C2Cc3ccccc3C2)[C@H]1c1ccc(CO)cc1 | 1.03 | -0.14 (inactive) | -0.0232 (inactive) | -0.377 (inactive) | 2.33 | 1.28 (inactive) | -0.0491 | 0.0941 | 0.436 | -0.126 |
| [N-]=[N+]=NCc1ccccc1[C@@H]1OC(c2ccc(OCCCO)cc2)=N[C@]1(Cc1ccccc1)C(=O)NCC(O)CO (stereo not given in full) | 1.25 | -0.427 (inactive) | 0.0493 (inactive) | -0.659 (inactive) | 3.44 | 0.123 (inactive) | 0.414 | 0.238 | -0.27 | 0.411 |
| C[C@H]1NC(=O)[C@@]23C(=O)N[C@@H](Cc4ccccc4)C2[C@H](C)[C@@]2(C)O[C@H]2C3/C=C/C/C=C\CNC(=O)[C@@H]2CCCN2C1=O (stereo not given in full) | -0.0905 | -0.185 (inactive) | -0.769 (inactive) | -1.52 (inactive) | 0.697 | 0.1 (inactive) | -0.166 | 1.15 | 1.01 | -0.139 |
| C=CCOC(=O)[C@H]1[C@@H]2C(=O)O[C@@H](c3ccccc3)[C@@H](c3ccccc3)N2[C@@H](c2ccc(OCCOC(=O)[C@H]3C[C@H]4C(=O)N[C@@H](CCCCN(C)C)C(=O)N4[C@H]3c3ccc(O)cc3)cc2)[C@]12C(=O)Nc1ccc(I)cc12 | 1.55 | -0.0743 (inactive) | -0.526 (inactive) | -0.698 (inactive) | 2.49 | -0.411 (inactive) | 0.172 | 1.73 | 1.07 | 0.124 |
